Compounds with a hit are over-represented: about 0.95% of the library has one in this group of screens.
Giardia FBPA inh: Giardia lamblia aldolase inhibition. purified Giardia FBPA. Potency, µM (doses to about 59.6 µM), for the others: top-dose activity, negative = inhibition, usual class: inhibitors. actives 0.71% (n = 290,000). AID 2451; further: nearly all actives have a fitted effect of over 55% in size
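40 nM FBPA preincubated 10 min at RT with compound (up to 57.5 uM final), then substrate plus GAPDH/TPI/NAD/arsenate coupling and diaphorase/resazurin added. Fluorescence read after 20 min at RT, 525/598 nm.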
RE007 growth inh: less growth of the S. pombe RE007 Vpr strain | S. pombe RE007 Vpr strain, BacTiter-Glo ATP luminescence, 24 h | Potency, µM (top dose mostly 92.2 µM), for inactives: at the highest dose activity change, negative = less growth, most hits filed as inhibitors | actives 0.21% (n = 360,000) | AID 651644; active means well fitted falling curve with a large enough effect; inconclusive means small, poorly fitted or top-dose-only effect; inactive means no such curve, though single readings can be large or run the other way; further: nearly all actives have a fitted effect of over 50% in size
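Fission yeast strain RE007, carrying one chromosomally integrated HIV-1 vpr copy, was seeded at OD 0.01 in PMG+AL medium with 23 nL pinned compound. After 24 h at 30 °C and 99% humidity, viability was read by BacTiter-Glo luminescence.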
LmPK inhibitor: inhibitors of Leishmania mexicana pyruvate kinase | Potency, µM (doses to about 57.5 µM), for the others: at the highest dose activity change, negative = inhibition, usual class: inhibitors | purified LmPK, Kinase-Glo ATP luminescence, 1 h | AID 1721 | Q27686 | actives 0.37% (n = 290,000)
Target sequence (Q27686 whole entry, looked up): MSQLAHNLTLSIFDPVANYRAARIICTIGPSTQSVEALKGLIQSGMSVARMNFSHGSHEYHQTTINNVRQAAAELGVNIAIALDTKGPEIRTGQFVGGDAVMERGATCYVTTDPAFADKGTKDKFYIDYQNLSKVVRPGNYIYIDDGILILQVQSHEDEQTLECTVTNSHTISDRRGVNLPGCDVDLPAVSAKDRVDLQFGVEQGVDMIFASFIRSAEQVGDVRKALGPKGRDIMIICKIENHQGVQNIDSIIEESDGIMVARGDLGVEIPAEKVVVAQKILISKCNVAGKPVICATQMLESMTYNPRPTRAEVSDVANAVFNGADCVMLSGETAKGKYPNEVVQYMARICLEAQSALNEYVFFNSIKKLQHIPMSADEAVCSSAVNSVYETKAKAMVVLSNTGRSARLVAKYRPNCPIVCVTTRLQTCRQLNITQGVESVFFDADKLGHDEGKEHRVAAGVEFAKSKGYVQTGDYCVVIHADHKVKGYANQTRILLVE
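Pyruvate kinase activity monitored as ATP production (luciferase luminescence). Conditions: 0.1 nM enzyme, 0.5 mM PEP, 0.1 mM ADP, 1 h, RT; normalized against uninhibited and no-enzyme wells.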
Tb PYK inh: inhibitors of Trypanosoma brucei pyruvate kinase | Q57TT1 | TbPYK enzyme, Kinase-Glo Plus ATP luminescence, 45 min | Potency, µM (titrated, usually from 76.8 µM), for inactives: top-dose activity, negative = inhibition, most hits filed as inhibitors | actives 0.12% (n = 410,000); further: nearly all actives have a fitted effect of over 50% in size
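Screened from lowest to highest concentration, compounds were pinned into TbPYK/substrate mixtures, and ADP (130 uM final) was added. Plates sat at room temperature for 45 min prior to Kinase-Glo Plus detection by luminescence.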
Active calls of the source: *; ? = inconclusive; . = no result shown; [ ] = remark or other dose. Unless noted, the call rests on the fitted dose curve; in most records, active means well fitted curve in the direction sought with a large enough effect; inconclusive means small, poorly fitted or top-dose-only effect, or another doubt; inactive means no such curve, though single readings can be large; an effect the other way counts as inactive or inconclusive. On the % scale 0 is the no-effect control and ±100 the full control effect; potency means the concentration at half of the fitted maximal effect.

SMILES	Giardia FBPA inh	RE007 growth inh	LmPK inhibitor	Tb PYK inh
CCc1ccc(-c2[nH]c3c(c2-c2c(-n4cccc4)n(C)c(=O)[nH]c2=O)c(=O)[nH]c(=O)n3C)cc1	.	.	.	-1%
Cc1ccc(-n2c(N)c(C(=O)N3CCN(C)CC3)sc2=S)cc1	10µM*	-18%	-3%	?
Cc1ccc(/C=N/Nc2nncc(-c3ccccc3)n2)o1	-6%	-19%	1%	2%
Clc1ccccc1-c1ccc2ncnc(NCCN3CCOCC3)c2c1	5%	.	.	.
COc1cc(/C=C/C(=O)O[C@H]2CC[C@]34C[C@]35CC[C@]3(C)[C@@H]([C@H](C)CCC=C(C)C)CC[C@@]3(C)C5CCC4C2(C)C)ccc1O (stereo partly specified)	.	.	.	0%
Cc1cccc(-n2ncc(C(=O)NCc3ccc4c(c3)OCO4)c2C2CCN(C(=O)OC(C)(C)C)CC2)c1	.	.	.	3%[15.4 µM]
Cc1ccc(-n2ncc(Br)c(Br)c2=O)cc1	6%	16µM*	-5%	-1%
O=C1C=CC(=Nc2ccc(F)cc2)O1	.	5µM*	.	?
O=C(CSc1cccc[n+]1[O-])c1ccccc1Br	-10%	22µM*	4%	2%
CCSC[C@H](NC(=O)[C@H](C)N)C(=O)N[C@@H](CC(=O)O)C(=O)N[C@H](C(=O)N[C@@H](C)C(=O)N[C@H](C(=O)N[C@@H](CSCC)C(=O)N[C@H](C(=O)N[C@H](C(=O)N[C@@H](Cc1cnc[nH]1)C(=O)N[C@@H](CCCNC(=N)N)C(=O)N[C@@H](CC(C)C)C(=O)N[C@@H](C)C(=O)NCC(=O)N[C@@H](CC(C)C)C(=O)N[C@@H](CC(C)C)C(=O)N[C@@H](CO)C(=O)N[C@@H](CCCNC(=N)N)C(=O)N[C@@H](CO)C(=O)NCC(=O)NCC(=O)N[C@H](C(=O)N[C@H](C(=O)N[C@@H](CCCCN)C(=O)N[C@@H](CC(N)=O)C(=O)N[C@@H](CC(N)=O)C(=O)N[C@@H](Cc1ccccc1)C(=O)N[C@H](C(=O)N1CCC[C@H]1C(=O)N[C@H](C(=O)N[C@@H](CC(N)=O)C(=O)N[C@H](C(=O)NCC(=O)N[C@@H](CO)C(=O)N[C@@H](CCCCN)C(=O)N[C@@H](C)C(=O)N[C@@H](Cc1ccccc1)C(N)=O)C(C)C)[C@@H](C)O)C(C)C)C(C)C)C(C)C)[C@@H](C)O)C(C)C)[C@@H](C)O)[C@@H](C)O	1%	.	.	.
Cc1ccc2c(c1)c1nnc(SCC(=O)N3CCCc4ccccc43)nc1n2CC(=O)O	-4%	6%	4.5µM*	2%
O=C(O)C1C2C=CC(O2)C1C(=O)NCc1ccc(Cl)cc1 (stereo unspecified)	3%	35µM*	-2%	-4%
N/C(=N/OC(=O)c1ccccc1Cl)c1nonc1N	-6%	28µM*	1%[11.5 µM]	?
CNC(=S)NNc1nncc2ccccc12	-19%	1%	-1%	-2%
CCSc1nnc(NC(=O)c2ccccn2)s1	?	11µM*	?	-12%
CC(=O)NC(CCC(N)=O)C(=O)O (stereo unspecified)	.	.	.	3%
CCN(CC)c1ccc2cc(-c3nc4ccccc4[nH]3)c(=O)oc2c1	-21%	-5%	-4%	-7%
NC1=C(Br)C(=O)c2ccccc2C1=O	?	11µM*	-29%	-6%
O=C(O)CSc1cc(NS(=O)(=O)c2ccc(Br)cc2)c2ccccc2c1O	7.1µM*	-9%	3.5µM*	?
Cc1ccc2nc(C)cc(N3CCOCC3)c2c1	-5%	-4%	-2%	-8%
O=C(O)c1ccc(/C=N/n2cc(-c3ccccc3)[nH]c2=S)cc1	?	-5%	14µM*	?
CN(CC(=O)Nc1ccccc1Cl)C(=O)COC(=O)c1cc([N+](=O)[O-])ccc1N1CCOCC1	.	-9%	.	-6%
COc1cc(CN2CCCC(C(=O)c3ccc4c5c(cccc35)CC4)C2)cc(OC)c1O (stereo unspecified)	7.9µM*	-12%	0%	-18%
CC[N+]1(C)CCC(O)(c2ccc(OC)cc2)C(C(=O)c2ccc(OC)cc2)C1 (stereo unspecified)	.	40µM*	.	-11%
O=C1CCCN1CCC1CCN(C2CC(=O)N(c3ccc(Cl)cc3)C2=O)CC1 (stereo unspecified)	0%	5µM*	-10%	4%
SMILES	Giardia FBPA inh	RE007 growth inh	LmPK inhibitor	Tb PYK inh
COc1ccc(N/C=C2\CCc3ccccc3C2=O)cc1	11µM*	?	13µM*	?
Cc1ccc(S(=O)(=O)N2CCN(C(=O)COC(=O)CSc3ccc(C)c(C)c3)CC2)c(C)c1	.	12%	.	0%
CCOC(=O)C1=C(C)N(c2ccc(OC)cc2)C(=O)/C1=C\c1ccc(O)c(OCC)c1	?	-2%	32µM*	-25%
CCOC(=O)O[C@]1(C(=O)OCCl)CC[C@@H]2[C@H]3CCC4=CC(=O)C=C[C@]4(C)[C@@H]3[C@@H](O)C[C@@]21C	.	.	.	-4%
CC1=CC(C)(C)N2C(=O)C(=Nc3ccc(O)cc3)c3cccc1c32	13µM*	-16%	-12%	-14%
O=S(=O)(c1ccc(F)c(F)c1)N1CCN(CCc2ccccc2)CC1	2%	6%	0%	0%
Cn1cc(C(=O)c2ccccc2)cc1-c1nc2ccccc2n1C	-2%	-3%	5%	-2%
CCOC(=O)[C@H](CCc1ccccc1)N[C@@H](C)C(=O)N(CC(=O)O)C1Cc2ccccc2C1	.	.	.	3%
Cc1ccc(/C=C/C(=O)N2CCN(S(=O)(=O)c3c(C)c(C)cc(C)c3C)CC2)o1	0%	11%	1%	?
NC(=O)C1CCN(C(=S)c2ccc(-c3ccc(Br)cc3)o2)CC1	3.5µM*	-5%	-4%	?
CCc1cccc(C)c1NC(=O)C(C)Sc1nc2c(c(=O)[nH]1)CCCC2 (stereo unspecified)	.	.	.	2%
COc1cc(C2c3cc4c(cc3OC(NCCc3ccccc3)C2C)OCO4)cc(OC)c1OC (stereo unspecified)	.	-8%	.	-8%
COc1ccccc1CCNC(=O)C1(C)CC1(Cl)Cl (stereo unspecified)	2%	35%	1%	2%
N#CC1=C2SCN(Cc3ccccc3)CN2C(=O)CC1c1ccc2c(c1)OCO2 (stereo unspecified)	0.89µM*	11%	-6%	?
CC(=O)Oc1cccc(NC(=O)c2ccc3c(c2)C(=O)N(CC(C)C)C3=O)c1	1%	-2%	-1%	-13%
Cn1c(COc2ccccc2O)[n+](C)c2ccccc21	-2%	.	-1%	-1%
N#CCSc1nc2[nH]ncc2c(=O)n1-c1ccccc1Br	0%	-14%	11µM*	13%
Cc1cc(=O)c2c(O)c3c(O)cc(O)c4c5c(O)cc(O)c6c(O)c7c(=O)cc(C)c8c1c2c(c34)c(c65)c78	-28%	.	.	.
CC1(C)CC(=O)C(C=Nc2ccccc2Sc2ccccc2)=C(O)C1	-6%	20µM*	4%	-6%
O=C(CCCSc1ccc(Cl)cc1)Nc1ccccc1O	4%	35µM*	-8%	7%
NNc1nncc2ccccc12	5µM*	.	.	-8%[33.2 µM]
CC(C)CC1(C(=O)O)C=CCN1C(=O)c1ccccc1 (stereo unspecified)	4%	.	.	.
Cc1ccc(/C=C2/NC(=O)N(Cc3ccccc3)C2=O)o1	?	45µM*	-4%	?
O=C(CN1CCN(c2ccc(O)cc2)CC1)Nc1ccccc1C(=O)NCCc1ccccc1	.	-8%	.	28µM*
CCc1ccccc1NC(=S)NN	16µM*	.	-4%	.
SMILES	Giardia FBPA inh	RE007 growth inh	LmPK inhibitor	Tb PYK inh
CC(C)(C)OC(=O)N1CCC(c2c(C(=O)N3CCN(C(=O)c4ccco4)CC3)cnn2-c2cccc(F)c2)CC1	.	.	.	-22%[15.4 µM]
COc1ccc(-c2cn3cc(C)ccc3n2)cc1OC	-26%	?	16µM*	-8%
CCOC(=O)C1=Nc2ccccc2C1=[N+]=[N-]	-6%	0.25µM*	-1%	3%
COc1ccc(C(=O)Nc2cc(OC)cc(OC)c2)cc1	-14%	-10%	14µM*	-5%
COc1ccc(/C=N/Nc2nccnc2Cl)c(OC)c1	-7%	-6%	10µM*	-29%
CCCC(CCC)C(N)=O	.	.	.	-10%
Clc1ccc(-c2cn3c(n2)-c2ccccc2C3)cc1Cl	-21%	2%	25µM*	-2%

Screening data deposited in PubChem BioAssay by National Center for Advancing Translational Sciences (NCATS).
